Screening results deposited in PubChem by National Center for Advancing Translational Sciences (NCATS).
LmPK act = qHTS Assay for Activators of Leishmania Mexicana Pyruvate Kinase (LmPK) | AID 1722, 2009 | purified LmPK, Kinase-Glo ATP luminescence, 1 h | 290,000 tested, under 10 active | activity change, negative = inhibition, % at 57.5 µM | Q27686; calls by dose curve
Target sequence (Q27686 whole entry, looked up): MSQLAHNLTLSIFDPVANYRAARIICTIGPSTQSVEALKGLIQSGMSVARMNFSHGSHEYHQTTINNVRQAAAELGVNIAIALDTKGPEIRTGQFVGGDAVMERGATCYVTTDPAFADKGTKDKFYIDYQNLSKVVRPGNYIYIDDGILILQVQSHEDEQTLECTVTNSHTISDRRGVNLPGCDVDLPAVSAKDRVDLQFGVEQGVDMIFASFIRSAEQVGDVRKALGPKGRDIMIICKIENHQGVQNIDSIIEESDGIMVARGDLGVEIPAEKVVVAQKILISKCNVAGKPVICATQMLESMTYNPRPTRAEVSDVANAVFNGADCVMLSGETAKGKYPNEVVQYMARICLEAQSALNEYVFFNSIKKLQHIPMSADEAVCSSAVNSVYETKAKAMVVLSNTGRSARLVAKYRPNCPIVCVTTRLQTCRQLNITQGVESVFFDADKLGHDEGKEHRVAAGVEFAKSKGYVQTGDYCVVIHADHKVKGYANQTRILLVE
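Purified LmPK (0.1 nM) converted ADP (0.1 mM, ~10-fold below Km) plus PEP (0.5 mM, at Km) to ATP over 1 h at room temperature in pH 7.2 imidazole buffer. Generated ATP was read by luciferase luminescence.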
Calls only; – = inactive. A selection follows.

SMILES	LmPK act
CCCC(=O)Nc1ccc(C2C(=O)c3ccccc3C2=O)cc1	–
CC(C)Cn1c(-c2ccc(Br)cc2)c[nH]c1=S	–
O=C1C=CC(=O)N1c1cccc(-c2ccccc2)c1	–
CCOC(=O)Cc1ccc2sc(-c3ccccc3)nc2c1	–
C=CCN=C1NN=C(c2ccc3c(c2)OCCO3)CS1	–
CC1(C)CC(=O)c2sc(NC(=O)c3cccs3)nc2C1	–
CC(C)n1c(CSCc2ccc(Cl)cc2Cl)n[nH]c1=S	–
N#CCC(=O)NNc1c([N+](=O)[O-])cc(C(F)(F)F)cc1[N+](=O)[O-]	–
O=C(NCC1CCCO1)c1csc(Nc2cccc3ccccc23)n1 (stereo unspecified)	–
O=[N+]([O-])c1cc2oc3c(c2c(C=NCc2ccncc2)c1O)CCCC3	–
CC(C)CCC(CC(C)O)c1n[nH]c(=S)n1-c1ccccc1 (stereo unspecified)	–
CCN(CC)c1ccc(/C=C2/C(=O)c3ccc(C(=O)O)cc3C2=O)cc1	–
CC(C1CC2CCC1C2)n1c(-c2cccs2)n[nH]c1=S (stereo unspecified)	–
CC(=O)Nc1ccc(S(=O)(=O)NNc2ccc([N+](=O)[O-])cc2)cc1	–
COC(CNC(=O)CCc1c(C)nc2c(-c3ccccc3)c(C)nn2c1C)OC	–
CN(C)S(=O)(=O)c1cccc(C(=O)N=C2N=C3C=CC(Cl)=CN3Cc3ccccc32)c1	–
Cc1nc(S/C(C(=O)O)=C2/C(=O)Nc3ccccc32)n[nH]1	–
CC1CC(C)CN(C(=O)c2ccc3c(c2NCCO)C(=O)c2ccccc2C3=O)C1 (stereo unspecified)	–
COC(=O)c1sccc1NC(=O)Nc1ccc(OC)cc1	–
O=CN/C=C/c1cc(O)ccc1O	–
CSc1nnc(NC(=O)c2ccc(S(=O)(=O)N(C)C)cc2)s1	–
CCCCn1c(-c2sccc2C)n[nH]c1=S	–
Cc1ccnc(NC(=O)c2cc3ccccc3oc2=O)c1	–
COc1ccc(/C=C/C(=O)c2cc3c(cc2N)OCO3)cc1	–
COc1ccc(C2CC(C)(c3ccc(OC)cc3OC)Nc3ccccc3N2)c(OC)c1 (stereo unspecified)	–
SMILES	LmPK act
O=C(c1ccc(Br)o1)N1CCc2ccccc21	–
COc1ccc(/C=N/OC(=O)Nc2ccccc2OC)cc1	–
COc1cc(/C=C2/C(=O)c3cccc([N+](=O)[O-])c3C2=O)c(Br)cc1O	–
O=C(Nc1ccccc1C(=O)N/N=C/c1ccco1)c1ccc(F)cc1	–
CCOc1ccc(Cc2c(C)[nH]c3ccc(C(=O)O)cc3c2=S)cc1	–
C/C(=N\NC(=O)c1ccccc1NC(=O)c1ccc(Cl)cc1)c1ccncc1	–
Cn1nc(C(=O)Nc2ccc3c(c2)OCCO3)cc1C(=O)O	–
COc1cc(O)oc1C=Nc1ccc(C(=O)O)cc1	–
CCSc1nn2c(=O)c3ccccc3nc2s1	–
[O-][n+]1onc2c1CCC(=N/O)/C2=N\Nc1ccccc1	–
CSC(=NNC(=O)c1ccc(O)cc1)SC	–
CS(=O)(=O)C1=NSC2=NC(=O)/C(=C\c3ccc(OC(=O)c4ccco4)c(Br)c3)C(=N)N21	–
CSc1nc(O)c(N=Nc2ccc(F)cc2F)c(=O)[nH]1	–
Cc1ccccc1C(=O)O/N=C(\N)c1ccncc1	–
CSc1nc(=S)c2[nH]c(=S)[nH]c2[nH]1	–
Cc1ccc(/C=C(\C#N)C(=O)Nc2ccccn2)o1	–
N#Cc1c(Cl)c(Cl)c2nnc(-c3ccc(Br)cc3)n2c1Cl	–
Cc1ccc(S(=O)(=O)Nc2c(Cl)c(Cl)c(O)c3ccccc23)cc1	–
N#C/C(=C\c1cccs1)C(=O)Nc1nccs1	–
O=C(Nc1ccc(N2CCOCC2)cc1)c1ccc([N+](=O)[O-])o1	–
S=c1[nH]ccn1-c1cccc(Cl)c1	–
C/C(=N/OC(=O)c1ccccc1)c1oc(C)nc1C	–
CC(C)S(=O)(=O)c1csc(C(=O)Nc2ccc(F)cc2)c1N	–
CN1CCSc2ccc(C(=O)Nc3cccc(F)c3)cc21	–
COc1ccc(-c2n[nH]c(=S)n2-c2ccc(Br)cc2)cc1OC	–
SMILES	LmPK act
CCOc1ccc(/C=N/NC(=O)c2[nH]ncc2Br)c(O)c1	–
CN(C)c1ccc(/C=N/N2CCN(c3ccccn3)CC2)cc1	–
Cc1occc1C(=O)NNC(=O)c1ccccc1F	–
Cc1ccn2cc(-c3ccc(O)c(O)c3)nc2c1	–
COc1ccccc1N1C(=O)C=C(Sc2nc(C)cc(C)n2)C1=O	–
O=C(Nc1ccc(N2CCCCC2)cc1)c1ccccn1	–
O=C(COc1ccc2c(c1)OCO2)Nc1nccs1	–
Cn1c(CNc2ccc(F)cc2)nc2ccccc21	–
Fc1ccc(OCc2nc3ccccc3s2)cc1	–
CCC(=O)Oc1ccc(C(=O)Nc2ccc3c(c2)OCO3)cc1	–
CC(C)Cn1c(-c2csc3c2CCCC3)n[nH]c1=S	–
COc1cc([N+](=O)[O-])ccc1N/C=C/C(=O)c1cccs1	–
C/C(=N\NC(=O)c1ccccn1)c1ccc(C(=O)O)s1	–
CSCc1ccc(C(=O)Nc2ccc(C(N)=O)cc2)cc1	–
Cc1ccccc1-n1c([C@@H]2C[C@H]2c2ccccc2)n[nH]c1=S	–
CC(C)Cc1cc(CN2CCC(CO)(Cc3cccc(C(F)(F)F)c3)CC2)[nH]n1	–
